TDP1 cell noCPT = qHTS for Inhibitors of human tyrosyl-DNA phosphodiesterase 1 (TDP1): qHTS in cells in absence of CPT. AID 686978, 2013. DT40 Tdp1-/- hTDP1 cells, no CPT, ATP luminescence, 48 h. 420,000 tested, 15% active. Potency, µM (series often up to 46.2 µM), for inactives: top-dose activity change, negative = growth inhibition, usual class: inhibitors; note: potency is the fitted concentration of half-maximal effect; % is set by controls: 0 for no effect and ±100 for the full control effect; nearly all actives have a fitted effect of over 55% in size
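DT40 Tdp1-/-;hTDP1 cells, no CPT (DMSO vehicle only), 400 cells/well; compounds pin-transferred; ≥48 hr, 37 °C; CellTiter-Glo 30 min RT dark, luminescence read.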
TGFb SMAD3 inh = inhibitors of TGF-b signaling | HepG2 CAGA-GFP TGF-b/SMAD3 reporter, GFP fluorescence, 18 h; TGF-beta stimulated, 500 pg/mL final | Potency, µM (doses to about 46.1 µM), for the others: at the top dose activity, negative = inhibition, hits mostly inhibitors | 410,000 tested, 1.2% active | AID 588855; note: potency is the fitted concentration of half-maximal effect; % is set by controls: 0 for no effect and ±100 for the full control effect; nearly all actives have a fitted effect of over 65% in size
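Inhibition of TGF-beta-driven CAGA-GFP reporter expression in HEPG2 cells is measured by cellular GFP fluorescence after 18 h stimulation with 500 pg/mL recombinant TGF-beta in 1% FBS medium at 37 degrees C.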
IL-1B inflam inh = inhibitors of inflammasome signaling (IL-1 beta secretion); THP-1 LPS/ATP IL-1B secretion, AlphaLISA, 16 h; stronger effect = lower value; activity change, % at 57.5 µM; 360,000 tested, 4.7% active; AID 743279; in the data active = activity change below about -50%; inconclusive = mostly about -30% to -49%; note: % is set by controls: 0 for no effect and ±100 for the full control effect
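Secreted IL-1B measured by AlphaLISA bead assay after 16 h compound exposure of THP-1 cells; compounds (final up to 57.5 uM) added 1 h before LPS (250 ng/mL) and ATP (1.25 mM) stimulation; lower signal means less secretion.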
TDP1 inh = TDP1 (human) enzyme inhibition; Q9NUW8; recombinant TDP1, AlphaScreen DNA substrate cleavage; Potency, µM (titrated, usually from 130 µM), for the others: at the top dose activity change, negative = inhibition, actives largely listed as inhibitors; 350,000 tested, 0.28% active; AID 485290; note: potency is the fitted concentration of half-maximal effect; % is set by controls: 0 for no effect and ±100 for the full control effect; nearly all actives have a fitted effect of over 40% in size
Target sequence (Q9NUW8 whole entry, looked up): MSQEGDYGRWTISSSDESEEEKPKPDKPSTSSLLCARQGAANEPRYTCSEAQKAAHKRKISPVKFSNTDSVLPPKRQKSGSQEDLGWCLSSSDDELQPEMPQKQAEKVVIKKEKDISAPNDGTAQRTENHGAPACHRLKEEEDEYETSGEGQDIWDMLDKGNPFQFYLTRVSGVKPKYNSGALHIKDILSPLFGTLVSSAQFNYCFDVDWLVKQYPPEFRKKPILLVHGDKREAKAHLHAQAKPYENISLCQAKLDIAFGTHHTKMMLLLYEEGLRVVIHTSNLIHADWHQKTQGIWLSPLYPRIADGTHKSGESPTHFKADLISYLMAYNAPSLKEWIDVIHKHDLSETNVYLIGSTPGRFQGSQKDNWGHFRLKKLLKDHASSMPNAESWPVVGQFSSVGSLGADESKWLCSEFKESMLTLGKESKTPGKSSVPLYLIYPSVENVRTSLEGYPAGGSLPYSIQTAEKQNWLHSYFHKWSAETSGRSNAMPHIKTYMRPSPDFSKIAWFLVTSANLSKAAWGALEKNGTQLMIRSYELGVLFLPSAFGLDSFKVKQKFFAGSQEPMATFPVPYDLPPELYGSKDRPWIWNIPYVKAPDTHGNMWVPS
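Signal: AlphaScreen proximity between streptavidin donor and anti-FITC acceptor beads on intact substrate. Reaction: Tdp1 1 nM, substrate 15 nM final, 5 min RT after 15 min compound preincubation.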
HepG2 tox = counter-screen for TGF-b inhibitors: cytotoxicity in HepG2 cells; AID 588856; 410,000 tested, 0.76% active; HepG2 CAGA-GFP viability, ATP luminescence, 18 h; Potency, µM (series often up to 46.1 µM), inactives show at the highest dose activity change, negative = cytotoxicity, usual class: cytotoxic; note: potency is the fitted concentration of half-maximal effect
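HepG2 CAGA-GFP cells (1000/well, DMEM with 1% FBS) received compound, then TGF-beta at 500 pg/mL final, and were incubated 18 hours at 37 degrees C. Viability was read by CellTiter-Glo luminescence. Media-only wells were set as complete cell-killing and DMSO as no toxicity.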
DT40 TDP1 CPT = growth inhibition of DT40 Tdp1-/-;hTDP1 cells with camptothecin (screen for TDP1 inhibitors); 420,000 tested, 12% active; Potency, µM (titrated, usually from 46.2 µM), for the others: top-dose activity change, negative = growth inhibition, most hits filed as inhibitors; chicken DT40 Tdp1-/-;hTDP1 cells + 20 nM CPT, ATP luminescence, 48 h; AID 686979; note: potency is the fitted concentration of half-maximal effect; % is set by controls: 0 for no effect and ±100 for the full control effect; nearly all actives have a fitted effect of over 55% in size
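Cell growth measured by CellTiter-Glo luminescence after a minimum 48 h, 37 C compound exposure with 20 nM CPT in Tdp1-knockout DT40 cells stably expressing hTDP1, seeded 400/well; qHTS titration format.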
* hit, by the source's call; [ ] = another dose, or the depositor's remark. Compounds with a hit are over-represented: about 19% of the library has one in this group of screens. Unless noted, calls come from the whole dose curve; as a rule, active = well fitted curve in the direction sought with a large enough effect; inconclusive = small, poorly fitted or top-dose-only effect, or another doubt; inactive = no such curve, though single readings can be large; an effect the other way counts as inactive or inconclusive.

CCCC(=O)N1CCC1(C)C(=O)NCc1ccccc1SC (stereo not given) was read as TDP1 cell noCPT -28%, TGFb SMAD3 inh -7%, IL-1B inflam inh 19, HepG2 tox -15% and DT40 TDP1 CPT -28%.
`C#CCOc1ccc(C(=O)N(C)c2ccccc2I)cc1` gave TGFb SMAD3 inh 1%, TDP1 inh 9% and HepG2 tox 8%.
Screening CCCSC1=N/C(=C\c2ccc([N+](=O)[O-])o2)C(=O)S1 returned TDP1 cell noCPT inconclusive, TGFb SMAD3 inh -13%, IL-1B inflam inh -7, TDP1 inh inconclusive, HepG2 tox 27% and DT40 TDP1 CPT 21µM*.
Screening Cc1cc(NC(=O)CCC(=O)N(c2ccccc2C)C(C(=O)NC2CCCC2)c2ccccc2)no1 (stereo not given) returned TDP1 cell noCPT inconclusive, TGFb SMAD3 inh -9%, IL-1B inflam inh -2, TDP1 inh 10%, HepG2 tox 2% and DT40 TDP1 CPT inconclusive.
`COc1ccc(-n2sc3ccc(F)cc3c2=O)cc1` gave TDP1 cell noCPT 2.6µM*, TGFb SMAD3 inh inconclusive, IL-1B inflam inh -106*, TDP1 inh 0%, HepG2 tox -65% and DT40 TDP1 CPT 2.6µM*.
Screening COC(=O)[C@@]12C[C@@H](CC(=O)NCC34CC5CC(CC(C5)C3)C4)C(=O)N(Cc3ccc4c(c3)OCO4)C1=CCC(C)(C)C2 returned TDP1 cell noCPT inconclusive, IL-1B inflam inh -4 and DT40 TDP1 CPT inconclusive.
For COc1cccc(NC(=O)c2cc3c(=O)n4ccccc4nc3n(CC(C)C)c2=N)c1 the results were TDP1 cell noCPT 5.8µM*, TGFb SMAD3 inh 3%, IL-1B inflam inh 2, TDP1 inh 5%, HepG2 tox -16% and DT40 TDP1 CPT 6.5µM*.
For Cc1ccccc1-c1nc(CN2CCC(C(=O)NCc3ccco3)CC2)c(C)o1 the results were TDP1 cell noCPT inconclusive, TGFb SMAD3 inh 3%, IL-1B inflam inh -67*, TDP1 inh 5%, HepG2 tox -33% and DT40 TDP1 CPT inconclusive.
`Cc1cc2nc(-c3ccc(SCC(=O)Nc4nccs4)nc3)[nH]c2cc1C` gave TDP1 cell noCPT 16µM*, TGFb SMAD3 inh 14%, IL-1B inflam inh -15, TDP1 inh 2%, HepG2 tox -36% and DT40 TDP1 CPT 16µM*.
Screening CC(=O)N(C)N1c2ccccc2CCc2ccccc21 returned TDP1 cell noCPT 15µM*, TGFb SMAD3 inh inconclusive, IL-1B inflam inh 27, HepG2 tox -19% and DT40 TDP1 CPT inconclusive.
Screening CCCCN1c2ccccc2N(CCCO)c2cc(C)nnc21 returned TDP1 cell noCPT -17%, TGFb SMAD3 inh 0%, IL-1B inflam inh -5, TDP1 inh 0%, HepG2 tox -17% and DT40 TDP1 CPT -12%.
For COc1ccc(CNC(=O)c2sc3nc4n(c(=O)c3c2C)CCCC4)cc1 the results were TDP1 cell noCPT inconclusive, TDP1 inh 6%, HepG2 tox -6% and DT40 TDP1 CPT inconclusive.
`COc1ccc(-c2csc(-c3cc4ccccc4oc3=N)n2)cc1` gave TDP1 cell noCPT -28%, TGFb SMAD3 inh -1%, IL-1B inflam inh -13, TDP1 inh inconclusive, HepG2 tox 5% and DT40 TDP1 CPT 8%.
COc1ccccc1NS(=O)(=O)c1ccc(-c2cc(C)no2)s1 was read as TDP1 cell noCPT 7.3µM*, TGFb SMAD3 inh -6%, IL-1B inflam inh 56, TDP1 inh 0%, HepG2 tox 6% and DT40 TDP1 CPT 7.3µM*.
Screening CCOC(=O)Nc1ccc2c(c1)N(C(=O)N(C)C)c1ccccc1CC2 returned TDP1 cell noCPT 29µM*, TGFb SMAD3 inh -13%, IL-1B inflam inh 0, TDP1 inh -1%, HepG2 tox -21% and DT40 TDP1 CPT inconclusive.
`CN(CC(=O)Nc1ccc(Cl)c(C(F)(F)F)c1)CC(=O)NC1CCCCC1` gave TDP1 cell noCPT inconclusive, TGFb SMAD3 inh inconclusive, IL-1B inflam inh -7, TDP1 inh -5%[56.1 µM], HepG2 tox -25% and DT40 TDP1 CPT 16µM*.
Cc1ccc(C(O)c2ncc(-c3cccc(C(F)(F)F)c3)[nH]2)cc1 (stereo not given) was read as TDP1 cell noCPT 18µM*, TGFb SMAD3 inh inconclusive, IL-1B inflam inh -12, HepG2 tox -46% and DT40 TDP1 CPT inconclusive.
Screening COc1cccc(-n2c(C)nc3c(cnn3-c3ccc(Cl)cc3)c2=O)c1 returned TDP1 cell noCPT 7.3µM*, TGFb SMAD3 inh -5%, IL-1B inflam inh -20, TDP1 inh 4%, HepG2 tox 20% and DT40 TDP1 CPT 8.2µM*.
`OC(c1ccccc1)c1ncc(-c2cccc(C(F)(F)F)c2)[nH]1` (stereo not given) gave TDP1 cell noCPT inconclusive, TGFb SMAD3 inh -6%, IL-1B inflam inh 3, HepG2 tox -25% and DT40 TDP1 CPT inconclusive.
COc1ccc(OCC2c3cc(OC)c(OC)cc3CCN2C(=O)c2ccc(F)cc2)cc1 (stereo not given) was read as TDP1 cell noCPT inconclusive, TGFb SMAD3 inh -7%, TDP1 inh 8%, HepG2 tox -10% and DT40 TDP1 CPT -28%.
CCCCn1c(N)c(N(CCOC)C(=O)CSCc2ccc(Cl)c(Cl)c2)c(=O)[nH]c1=O was read as TDP1 cell noCPT inconclusive, TGFb SMAD3 inh -8%, IL-1B inflam inh -13, TDP1 inh -10%[0.505 µM], HepG2 tox -11% and DT40 TDP1 CPT -26%.
For O=C(Nc1nc(-c2ccccn2)cs1)Nc1ccc(F)cc1F the results were TDP1 cell noCPT 2.9µM*, TGFb SMAD3 inh inconclusive, IL-1B inflam inh -83*, TDP1 inh 9%, HepG2 tox -4% and DT40 TDP1 CPT 4.6µM*.

Screens (PubChem BioAssay)
